This is a sample that favours compounds with a hit; in the whole collection about 7.9% have one here.
MARV entry inh: blocks Marburg virus binding to or entry into cells; Marburg virus pseudotyped entry inhibition, cell reporter; Potency, µM (series often up to 37.8 µM), for the others: at the top dose activity change, negative = inhibition, usual class: inhibitors; 300,000 compounds, 1.8% hits; AID 540276; calls by dose curve; tested in HEK293 cells; also: potency is read from the fitted curve at half-maximal effect
LASV entry inh: Lassa virus entry inhibition; Potency, µM (doses to about 37.9 µM), without a hit: at the top dose activity change, negative = inhibition, usual class: inhibitors; Lassa virus pseudotype entry inhibition, cell reporter; 300,000 compounds, 1.2% hits; AID 540256; calls by dose curve; tested in HEK293 cells; also: potency is read from the fitted curve at half-maximal effect; nearly all actives have a fitted effect of over 50% in size
HCV inhibitor: HCV inhibition; Potency, µM (top dose mostly 41.8 µM), for the others: at the top dose activity change, negative = inhibition, usual class: inhibitors; Huh7.5.1 HCVcc-Cre infection, luciferase reporter, 44 h; 340,000 compounds, 3.4% hits; active = well fitted inhibition curve with a large enough effect; inconclusive = small, poorly fitted or top-dose-only effect, or another doubt; inactive = no such curve, though single readings can be large or run the other way; also: potency is read from the fitted curve at half-maximal effect
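1,000 cells/well; 4 h culture; + compound; + HCVcc-Cre (~0.5 moi); 44 h; luciferase substrate, RT 15 min; read 15 sec.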
FMDV antiviral: foot and mouth disease virus antiviral activity; FMDV antiviral cell-based qHTS; Potency, µM (titrated, usually from 57.9 µM), for inactives: at the highest dose activity change, negative = inhibition, actives largely listed as inhibitors; 410,000 compounds, 1.2% hits; calls by dose curve; tested in HEK293T cells; also: read-out not given here; potency is read from the fitted curve at half-maximal effect; nearly all actives have a fitted effect of over 45% in size
HCMV antiviral: blocks human cytomegalovirus replication | activity change, negative = inhibition, % at 57.5 µM | 410,000 compounds, 4.5% hits | HFF cells, HCMV-luciferase reporter, 72 h; active compounds read low; in the data active = activity change below about -60%; inconclusive = no clear call, values can overlap the other calls; inactive = above about -39%
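Screen run at 2 compound doses on HFFs infected with reporter HCMV, MOI 1 PFU/cell. Luciferase activity from cell lysates at 72 h post infection gave inhibition relative to buffer-only and Salinomycin wells.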
Active calls of the source: *; ? = inconclusive; · = no result given; ! = not confirmed by another sample; [ ] = remark or other dose. % is scaled to controls: 0 for no effect and ±100 for the full control effect.

SMILES	MARV entry inh	LASV entry inh	HCV inhibitor	FMDV antiviral	HCMV antiviral
CCn1nc(C)c(Br)c1C(=O)Sc1ccccc1Cl	-10%[46.1 µM]	3%	10%	22µM*	-5
COc1ccc(OC)c(NC(=O)CN(Cc2ccc(F)cc2)C2CCCCC2)c1	?	?	?	?	-93*
COc1ccc(C)cc1NC(=O)c1sc2ncnc(N3CCN(c4ccccn4)CC3)c2c1C	6%[46.1 µM]	·	1.4µM*	-24%	-12
Nn1c(SCC(=O)Nc2ccc3c(c2)OCO3)nnc1-c1cccc(Cl)c1	5%	13%	3%	8%	3
NC(=O)CN1C[C@@H](O)CC1=O	1%	·	·	·	·
COc1ccc2nc(NC(=O)c3cccs3)sc2c1	6.3µM*	?	-3%	-9%	18
CCCN=C(C)C1=C(O)c2ccccc2C1=O	?	?	0%	17%	6
COc1ccc(N2CC(NC(=O)COc3ccccc3C)CC2=O)cc1OC (stereo not given)	·	?	·	-1%	-7
COC(=O)c1cc2occc2n1Cc1ccc(F)cc1Cl	6%[46.1 µM]	·	·	-16%	-21
COc1ccc(-c2nc3sc(CCNC(=O)c4ccccc4C)c(C)n3n2)cc1	·	-23%[46.1 µM]	·	-11%	18
Cc1ccc2nc(-c3ccc(O)c(O)c3)cn2c1	?	?	-12%	13µM*	15
Cc1ccc(-c2n[nH]c(=O)c3ccccc23)cc1S(=O)(=O)NCC1CCCO1 (stereo not given)	3%[46.1 µM]	-1%[46.1 µM]	-17%	24%	-5
CCn1c(C)c(C)c2cc(C(=O)Nc3cccc(Cl)c3)ccc21	?	-21%	2µM*	1%	22
O=C(Nc1ccccc1-c1nc2ccccc2s1)c1ccco1	-16%	-13%	4µM*	-30%	17
COc1ccc(C(=O)Nc2nc3ccccc3[nH]2)cc1	?	?	-13%	-84%	-33
COc1ccc2c(c1)CCc1cnc(-n3ncc(C(=O)NC4CCOC4)c3C3CC3)nc1-2 (stereo not given)	·	·	·	-5%	·
Cc1cc(OCC(=O)Nc2ccc(N3CCN(C(=O)c4ccco4)CC3)cc2)cc(C)c1Cl	-41%	-35%	?	6.3µM*	-36
COc1ccc(CCNC(=O)C23CCC(C)(C(=O)O2)C3(C)C)cc1OC (stereo not given)	·	·	13%	-1%	16
CCN(CC(=O)Nc1ccc2c(c1)OC(F)(F)O2)Cc1nc2ccccc2c(=O)[nH]1	?	-10%	-19%	-30%	?
O=C(CCn1c(=O)c2ccccc2n(CC(=O)Nc2cccc(F)c2)c1=O)NCCc1ccccc1	-15%[46.1 µM]	29%[46.1 µM]	·	-9%	3
O=C(Oc1ccccc1F)c1nc(SCc2ccc(F)cc2)ncc1Cl	-13%[46.1 µM]	24%[46.1 µM]	·	-18%	-34
Cc1ccc2oc(C(=O)Nc3cccc(Cl)c3)cc(=O)c2c1	?	0%[46.1 µM]	·	5%	-13
CCOc1ccc(NC(=O)CN(C)C(=O)c2ccc(NC3CC3)c([N+](=O)[O-])c2)cc1OCC	-19%[46.1 µM]	-9%	11µM*	-8%	11
O=C(C=Cc1cccs1)c1cccs1	-6%[46.1 µM]	8%[46.1 µM]	-20%	33%	?
COc1ccc(-c2coc3c(C(=O)Nc4ccc(OC)nc4)cccc23)c(C)c1	·	·	·	?	-32
SMILES	MARV entry inh	LASV entry inh	HCV inhibitor	FMDV antiviral	HCMV antiviral
Cc1ccc(S(=O)(=O)NCCC(=O)N2CCC(C(N)=O)CC2)cc1C	6%	15%	16%	0%	13
CCCCCN1C(C(=O)c2ccccc2)=C(OC(=O)CC)c2ccccc2S1(=O)=O	?	?	·	-1%	-104*
Cc1ccsc1/C=N\NC(=O)c1n[nH]c2c1CCC2	2.8µM*	6.3µM*	?	0%	42
COc1ccc(OC)c(NC(=O)C(Cc2ccccc2)NS(=O)(=O)c2ccc3c(c2)CCC(=O)N3)c1 (stereo not given)	-5%[46.1 µM]	?	·	-22%	1
CC1=CC(C)(C)Nc2ccc(OC(=O)c3cccnc3)cc21	?	?	?	28µM*	-92*
Cc1cc(C(=O)Nc2cnc3ccccc3c2)ccc1[N+](=O)[O-]	?	?	?	59%	25
Cc1ccc(Cl)cc1NC(=O)c1cc(NC(=O)C2CCCCC2C(=O)O)ccc1N1CCOCC1 (stereo not given)	18%[46.1 µM]	10µM*	2%	3%	-5
CC1CCN(S(=O)(=O)c2cc(C(=O)N3CCN(c4cccc(Cl)c4)CC3)n(C)c2)CC1	·	-22%[46.1 µM]	·	?	?
CCCC(=O)C1=C(c2cccc(OC)c2)N(C(=O)CCC)n2c(C)nnc2S1	·	-10%[46.1 µM]	·	-17%	-95*
CC(C)C[C@@H](CN1CCCC1CN1C(=S)NC[C@@H]1Cc1ccc(O)cc1)N1C[C@H](Cc2ccccc2)N(CC2CCCCCC2)C1=S (stereo not given in full)	·	·	?	0%	-15
O=C(Nc1ccccc1-c1nc2ccccc2s1)c1ccc(F)cc1	3%[46.1 µM]	?	·	-14%	13
COc1ccc(O)c(/C=N/Nc2nc(Nc3ccccc3)nc(-n3nc(C)cc3C)n2)c1	?	13µM*	?	-19%	-77*
O=C(COc1ccc(C(=O)c2ccccc2)cc1)NCc1ccc(F)cc1	?	?	-8%	-15%	-76*
O=C(Nc1ccc(N2CCN(C(=O)c3ccco3)CC2)cc1)c1ccc(Br)cc1	·	·	-3%	-7%	-21
Cn1nnnc1SCCNCc1ccc(OCc2ccccc2)cc1	?	-5%[46.1 µM]	·	-5%	-1
Cc1cccc(C(=O)NCc2nc(-c3cccc(NC(=O)c4ccoc4C)c3)oc2C)n1	·	·	·	-19%	·
Cc1ccc(NC(=O)CN2C(=O)C(c3ccc(C(C)(C)C)cc3)=NC2(C)C)cc1	4%[46.1 µM]	5%[46.1 µM]	·	-4%	-26
O=C(c1ccccc1)N1CCCC(c2ccc(Cl)cc2)=N1	-26%	?	?	·	-24
COc1ccc(CC2NCC(O)C2OC(C)=O)cc1 (stereo not given)	·	·	0.56µM*	?	-109*
COc1ccc2c(c1)c(CC(=O)Nc1c(C)cccc1C)c(C)n2C(=O)c1ccc(Cl)cc1	-16%[46.1 µM]	0%[46.1 µM]	·	?	-17
CC(C)=Cc1cccc2[nH]c(O)c(N=Nc3ccc(S(N)(=O)=O)cc3)c12	·	4µM*	·	·	·
COc1ccc(C(=O)Nc2ccc(OCC(F)(F)C(F)F)c(C(F)(F)F)c2)cc1OC	?	18µM*	11µM*	?	-99*
CN1CCN(c2ccc(NC(=O)c3cccc(OCc4ccccc4)c3)cc2)CC1	22µM*	-17%	25µM*	7%	92
CCC(C)Sc1oc(-c2ccco2)nc1S(=O)(=O)c1ccc(Cl)cc1 (stereo not given)	9%[46.1 µM]	-6%[46.1 µM]	·	-5%	-16
COc1cccc(Cn2c3ccc(NC(=O)CCc4ccc(F)cc4)cc3c(=O)n2C)c1	·	·	·	-26%	-85*
CN(C)S(=O)(=O)c1cccc(N=C2SCCN2Cc2ccccc2)c1	?	?	10µM*	?	-6
CCc1c(C)sc(NC(=O)c2cccs2)c1C(=O)OC(C)C	9.2µM*	?	?	·	?
CCOc1ccccc1CNC(=O)c1cc(-c2ccc(C)c(C)c2)nc2ccccc12	·	-15%[46.1 µM]	·	0%	-31

Compound activity as filed in PubChem.
